Calls of active or inactive are those of the source. The calls were made as follows: active = hit-call score of the fitted dose curve at least 0.9, where 1 is the maximum; inactive = score below 0.9.

Read-out in experiment [1]: Thrombomodulin, THBD (gene 7056)
Put plainly: BSK_CASM3C_Thrombomodulin: BioMAP Diversity Plus: CASM3C Assay for Thrombomodulin Biomarker Activity (AID 2283051).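 Also: thrombomodulin protein level measured by ELISA 24 h after dosing.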 The following applies: primary human coronary artery smooth muscle cells; actives raise or lower the signal.

Read-out in experiment [2]: Tissue Factor, F3 (gene 2152)
Put plainly: BSK_CASM3C_TissueFactor: BioMAP Diversity Plus: CASM3C Assay for Tissue Factor Biomarker Activity (AID 2283052).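 Also: cell surface tissue factor protein level read by ELISA.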 The note with it: primary human coronary artery smooth muscle cells; actives raise or lower the signal.

Read-out in experiment [3]: Interferon-gamma inducible Protein 10 (IP10), CXCL10 (gene 3627)
Put plainly: BSK_hDFCGF_IP10: BioMAP Diversity Plus: hDFCGF Assay for Interferon-gamma inducible Protein 10 (IP10) Biomarker Activity (AID 2283053). The following applies: primary human foreskin fibroblasts; actives raise or lower the signal. The procedure, abridged: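 Chemical-treated human skin fibroblasts (primary) were sampled at 24 h for IP-10 by ELISA. Both increases and decreases relative to DMSO were scored.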

Read-out in experiment [4]: Urokinase-type plasminogen activator receptor (uPAR), PLAUR (gene 5329)
In words: BSK_CASM3C_uPAR: BioMAP Diversity Plus: CASM3C Assay for Urokinase-type plasminogen activator receptor (uPAR) Biomarker Activity (AID 2283054).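 Also: cell-surface uPAR protein level quantified by ELISA.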 The note with it: primary human coronary artery smooth muscle cells; actives raise or lower the signal.

Read-out in experiment [5]: Vascular cell adhesion molecule 1 (VCAM1), VCAM1 (gene 7412)
In words: BSK_CASM3C_VCAM1: BioMAP Diversity Plus: CASM3C Assay for Vascular cell adhesion molecule 1 (VCAM1) Biomarker Activity (AID 2283055).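 Also: VCAM-1 protein level quantified by ELISA on the cells.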 The following applies: primary human coronary artery smooth muscle cells; actives raise or lower the signal.

Read-out in experiment [6]: Collagen III, COL3A1 (gene 1281)
In words: BSK_hDFCGF_CollagenIII: BioMAP Diversity Plus: hDFCGF Assay for Collagen III Biomarker Activity (AID 2283056). The note with it: primary human foreskin fibroblasts; actives raise or lower the signal. The procedure, abridged:
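Cells: human foreskin fibroblasts, primary. Dosing followed by 24 h incubation, then ELISA for collagen III. Both increases and decreases scored relative to DMSO.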

Read-out in experiment [7]: Epidermal growth factor receptor (EGFR), EGFR (gene 1956)
In words: BSK_hDFCGF_EGFR: BioMAP Diversity Plus: hDFCGF Assay for Epidermal growth factor receptor (EGFR) Biomarker Activity (AID 2283057). The note with it: primary human foreskin fibroblasts; actives raise or lower the signal. The method, boiled down:
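Cell-based multiplexed assay in primary human foreskin fibroblasts. EGFR is read by ELISA 24 h after treatment and compared with DMSO controls.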

Read-out in experiment [8]: Interleukin-8 (IL8), CXCL8 (gene 3576)
In words: BSK_hDFCGF_IL8: BioMAP Diversity Plus: hDFCGF Assay for Interleukin-8 (IL8) Biomarker Activity (AID 2283058). The note with it: primary human foreskin fibroblasts; actives raise or lower the signal. The procedure, abridged:
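IL-8 levels from compound-treated primary human fibroblasts were read by ELISA at 24 h, with DMSO serving as baseline for bidirectional fitting.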

A short description of experiment [9]: BSK_hDFCGF_Proliferation: Cell Proliferation Assessment in the BioMAP Diversity Plus: hDFCGF Assay (AID 2283059).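 Also: curves fitted for both rise and fall of signal versus DMSO baseline.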 The note with it: primary human foreskin fibroblasts. The method, boiled down:
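Sub-confluent human foreskin fibroblast cultures receive test chemical […]. Relative cell number is quantified by sulforhodamine B staining (0.1%, after 10% TCA fixation) at 560 nm, with bidirectional fitting referenced to DMSO.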

Read-out in experiment [10]: Macrophage colony-stimulating factor (MCSF), CSF1 (gene 1435)
In words: BSK_hDFCGF_MCSF: BioMAP Diversity Plus: hDFCGF Assay for Macrophage colony-stimulating factor (MCSF) Biomarker Activity (AID 2283060). The note with it: primary human foreskin fibroblasts; actives raise or lower the signal. The procedure, abridged: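 M-CSF levels, determined by ELISA, are taken at 24 h after dosing human skin fibroblasts. Responses in either direction are fitted with DMSO serving as the baseline.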

The nature of experiment [11]: BSK_hDFCGF_SRB: Viability Assessment in the BioMAP Diversity Plus: hDFCGF Assay (AID 2283061).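 Also: cells exposed to compound for 24 h before the read.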 The note with it: primary human foreskin fibroblasts. The procedure, abridged:
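Cells were dosed with test chemical, cultured 24 h, fixed with 10% TCA, then stained with 0.1% SRB and read at 560 nm. The fibroblasts were human foreskin primary cells, and DMSO served as baseline.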

Read-out in experiment [12]: TIMP metallopeptidase inhibitor 1 (TIMP1), TIMP1 (gene 7076)
Put plainly: BSK_hDFCGF_TIMP1: BioMAP Diversity Plus: hDFCGF Assay for TIMP metallopeptidase inhibitor 1 (TIMP1) Biomarker Activity (AID 2283062). The note with it: primary human foreskin fibroblasts; actives raise or lower the signal. The method, boiled down:
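Fibroblasts from human foreskin are treated with test chemical and harvested at 24 h. TIMP-1 is quantified by ELISA, and gain or loss of signal is scored against DMSO.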

Read-out in experiment [13]: Monokine induced gamma interferon (MIG), CXCL9 (gene 4283)
Put plainly: BSK_hDFCGF_MIG: BioMAP Diversity Plus: hDFCGF Assay for Monokine induced gamma interferon (MIG) Biomarker Activity (AID 2283063). The note with it: primary human foreskin fibroblasts; actives raise or lower the signal. The procedure, abridged:
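MIG signal, determined by ELISA, reflects 24 h chemical exposure of human skin primary fibroblasts. DMSO serves as negative control and baseline.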

Read-out in experiment [14]: Matrix Metallopeptidase 1 (MMP1), MMP1 (gene 4312)
Put plainly: BSK_hDFCGF_MMP1: BioMAP Diversity Plus: hDFCGF Assay for Matrix Metallopeptidase 1 (MMP1) Biomarker Activity (AID 2283064). The note with it: primary human foreskin fibroblasts; actives raise or lower the signal. The procedure, abridged:
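ELISA read-out of MMP1 from human foreskin fibroblasts (primary skin cells), 24 h post-dose. Gain or loss of signal was fitted bidirectionally versus DMSO negative control; cytotoxicity was checked by SRB in parallel cultures.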

Read-out in experiment [15]: Vascular cell adhesion molecule 1 (VCAM1), VCAM1 (gene 7412)
Put plainly: BSK_hDFCGF_VCAM1: BioMAP Diversity Plus: hDFCGF Assay for Vascular cell adhesion molecule 1 (VCAM1) Biomarker Activity (AID 2283065).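 As to AC50: VCAM-1 protein level quantified by ELISA after 24 h chemical exposure.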 The note with it: primary human foreskin fibroblasts; actives raise or lower the signal. The procedure, abridged:
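Cells are dosed, cultured for 24 h, then VCAM-1 is quantified by ELISA; signal increases and decreases are both fitted relative to DMSO.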

Read-out in experiment [16]: Plasminogen activator inhibitor-1 (PAI1), SERPINE1 (gene 5054)
Put plainly: BSK_hDFCGF_PAI1: BioMAP Diversity Plus: hDFCGF Assay for Plasminogen activator inhibitor-1 (PAI1) Biomarker Activity (AID 2283066). The following applies: primary human foreskin fibroblasts; actives raise or lower the signal. The procedure, abridged:
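Human skin fibroblast cultures receive chemical for 24 h before PAI-1 is measured by ELISA; signal changes are fitted bidirectionally against DMSO-treated wells.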

Read-out in experiment [17]: Intercellular Adhesion Molecule 1 (ICAM1), ICAM1 (gene 3383)
Put plainly: BSK_KF3CT_ICAM1: BioMAP Diversity Plus: KF3CT Assay for Intercellular Adhesion Molecule 1 (ICAM1) Biomarker Activity (AID 2283067). The note with it: primary human keratinocytes with fibroblasts; actives raise or lower the signal. The method, boiled down:
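Dose the keratinocyte/fibroblast co-culture, wait 24 h, measure ICAM-1 by ELISA, then fit increases or decreases against DMSO. Cytotoxicity is checked in parallel cultures by SRB total-protein staining.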

Read-out in experiment [18]: Interferon-gamma inducible Protein 10 (IP10), CXCL10 (gene 3627)
In words: BSK_KF3CT_IP10: BioMAP Diversity Plus: KF3CT Assay for Interferon-gamma inducible Protein 10 (IP10) Biomarker Activity (AID 2283068). The note with it: primary human keratinocytes with fibroblasts; actives raise or lower the signal. The method, boiled down: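 ELISA read-out of IP-10 after 24 h chemical dosing of human skin primary co-culture (keratinocytes, foreskin fibroblasts). Gain or loss of signal relative to DMSO, bidirectional curve fit.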

Experiment [19] can be described thus: BSK_KF3CT_SRB: Viability Assessment in the BioMAP Diversity Plus: KF3CT Assay (AID 2283069).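 Also: total protein by sulforhodamine B staining as a cytotoxicity measure; fitted for both signal gain and loss against DMSO baseline.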 The note with it: primary human keratinocytes with fibroblasts. The method, boiled down:
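SRB read-out at 560 nm (0.1% stain, TCA-fixed cells) gauges overt cytotoxicity in a human skin keratinocyte–fibroblast co-culture 24 h post-dosing. Signal change was fitted bidirectionally relative to DMSO control.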

Read-out in experiment [20]: Interleukin-1 alpha (IL1a), IL1A (gene 3552)
In words: BSK_KF3CT_IL1a: BioMAP Diversity Plus: KF3CT Assay for Interleukin-1 alpha (IL1a) Biomarker Activity (AID 2283070). The note with it: primary human keratinocytes with fibroblasts; actives raise or lower the signal. The procedure, abridged: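 Primary skin co-culture (keratinocytes, foreskin fibroblasts), 24 h exposure; ELISA for IL-1a; bidirectional curve fit vs DMSO.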

`O=C(Cc1ccccc1)OCCc1ccccc1`: the result in experiment [1], in [2], in experiment [3], in experiment [4], in [5] and in experiment [6] was inactive. For the same compound, the outcome in experiment [7], in experiment [8], in experiment [9], in [10], in [11] and in [12] was inactive. For the same compound, the outcome in experiment [13], in experiment [14], in experiment [15], in experiment [16], in experiment [17] and in [18] was inactive. Besides, the result in [19] and in experiment [20] was inactive.
Regarding `CCOP(=S)(OCC)OP(=S)(OCC)OCC`, the result in experiment [1], in experiment [2], in experiment [4], in [6], in experiment [7] and in experiment [8] was inactive. In addition, the outcome in experiment [10], in experiment [11], in experiment [12], in experiment [13], in experiment [14] and in experiment [16] was inactive. Also, the outcome in experiment [17], in [18], in experiment [19] and in experiment [20] was inactive. In addition, the AC50 in [3] is 29600 nM (active); in [5], 20000 nM (active); in experiment [9], 23200 nM (active); in experiment [15] it was 30400 nM (active).
Take `[Cl][Sn]([c]1ccccc1)([c]1ccccc1)[c]1ccccc1`: the AC50 in [1] is 1070 nM (active); in experiment [2] it was 1370 nM (active); in experiment [3], 86.1 nM (active); in experiment [4], 351 nM (active); in experiment [5], 396 nM (active); in experiment [6], 500 nM (active). Further, the AC50 in experiment [8] was 123 nM (active); in [9], 54.2 nM (active); in experiment [10], 166 nM (active); in experiment [11], 233 nM (active); in experiment [12], 158 nM (active); in [13], 85.5 nM (active). The AC50 was 103 nM (active) in [14]; 99.6 nM (active) in experiment [15]; 114 nM (active) in experiment [16]; 334 nM (active) in [17]; 140 nM (active) in experiment [18]; 183 nM (active) in experiment [19]. Moreover, the AC50 in [20] was 127 nM (active). In experiment [7], the outcome was inactive.
Consider `Cc1cc(C(C)(C)c2ccc(O)c(C)c2)ccc1O`, for which the AC50 in experiment [1] is 3010 nM (active); in experiment [2], 8570 nM (active); in experiment [4], 17100 nM (active); in [5] it was 13900 nM (active); in experiment [6], 15600 nM (active); in experiment [9], 13900 nM (active). The AC50 in [10] is 15300 nM (active); in experiment [11] it was 16100 nM (active). The result in experiment [3], in experiment [7], in experiment [8], in [12], in [13] and in experiment [14] was inactive. Besides, the result in experiment [15], in experiment [16], in experiment [17], in experiment [18], in experiment [19] and in experiment [20] was inactive.

The values are drawn from PubChem BioAssay (EPA / NIEHS).
